# Laboratory results taken from PubChem BioAssay (NCI).
# The panel holds about 83,000 compounds, 20% with a hit somewhere; the sample as a whole holds those more often.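 For each line, cells grew in 96-well plates with the test compound present at a single concentration for 48 hours.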 Active and inactive are the calls of the source. The calls were made as follows: active = growth percent below 10; inactive = the rest.
# Test system: MDA-MB-231 breast
# Assay: NCI-60 one-dose screen, 48 h (100 = growth as untreated, 0 = no growth, -100 = all killed)
# Settings: 10 µM unless noted
row,Structure (SMILES),growth
1,COc1cc2c(cc1OC)C(=O)/C(=C/c1cc(-c3ccc4c(c3)OCO4)n[nH]1)C2,24.6% (inactive)
2,CCN(CC)CCCCCCNc1ccnc2cc(Cl)ccc12,51.8% (inactive)
3,COC(c1ccccc1)(c1ccccc1)c1ccccc1,102% (inactive)
4,CC(CNc1nc(Nc2ccc(Cl)c(Cl)c2)nc(C(Cl)(Cl)Cl)n1)N(C)C (stereo not drawn),-62.6% (active)
5,COc1cccc2c1C(=O)c1c(O)c3c(c(O)c1C2=O)C[C@@](O)(C(=O)CO)C[C@@H]3OC1C[C@H](N)[C@H](O)[C@H](C)O1 (stereo partly drawn),-9.32% (active)
6,NC(=O)[C@@H]1CC2CCC1C2 (stereo partly drawn),123% (inactive)
7,COc1cc2[nH]c(C(=O)c3cc(OC)c(OC)c(OC)c3)c(N)c2cc1C#CCO,39% (inactive)
8,CN(C)c1ccc(N=C2C=CC(=O)C=C2)cc1,46.4% (inactive)
9,COc1ccc(C(=O)c2cc(OC)c(OC)c(OC)c2)cc1/C=C/C(=O)c1cc(OC)c(OC)c(OC)c1,62.8% (inactive)
10,Nc1c(C(=O)Nc2cccc(Br)c2)sc2nc3c(cc12)C(=O)CCC3,38.5% (inactive)
11,O=C1NC(=Nc2ccc(S(=O)(=O)Nc3nccs3)cc2)S/C1=C\c1coc2ccccc2c1=O,105% (inactive)
12,COc1ccc(C(=O)/C=C/c2cc(-c3cc(OC)c(OC)c(OC)c3)n[nH]2)cc1OC,-4.03% (active)
13,COc1cc2[nH]c(C(=O)c3cc(OC)c(OC)c(OC)c3)c(N)c2cc1C#CC1CC1,58.4% (inactive)
14,O=C(NC1=CC(=O)c2ccccc2C1=O)c1ccccc1,16.9% (inactive)
15,COC(=O)c1cc(=O)nc(N/N=C/c2ccc(C)cc2)s1,113% (inactive)
16,COc1cc(C(=O)/C=C/c2cc(-c3ccc4c(c3)OCO4)n[nH]2)cc(OC)c1OC,30.6% (inactive)
17,COc1cc(-c2cc(-c3nc4cc(Cl)c(Cl)cc4[nH]3)[nH]n2)cc(OC)c1OC,74% (inactive)
18,COc1ccc2c(c1)C/C(=C\c1cc(-c3ccc4c(c3)OCO4)n[nH]1)C2=O,79.7% (inactive)

row,Structure (SMILES),growth
1,CC(C)(C)c1ccc(OP(=S)(N/N=C/c2ccccc2O)Oc2ccc(C(C)(C)C)cc2)cc1,63.5% (inactive)
2,OCC12CCCC(CO)(COC1)C2O (stereo not drawn),94.3% (inactive)
3,COc1ccc(-c2cc(/C=C/C(=O)c3ccc(N)cc3)[nH]n2)cc1,35.7% (inactive)
4,O=c1c(CNc2ccc(S(=O)(=O)Nc3ncccn3)cc2)coc2ccccc12,99.9% (inactive)
5,NC(Cc1ccc(O)cc1)C(=O)N/N=C/c1ccccc1O (stereo not drawn),109% (inactive)
6,COc1ccc2c(c1)C/C(=C\c1cc(-c3cc(OC)c(OC)c(OC)c3)n[nH]1)C2=O,78.9% (inactive)
7,O=c1c(CNc2ccc(S(=O)(=O)Nc3nccs3)cc2)coc2ccccc12,98.8% (inactive)
8,Nc1c(C(=O)Nc2cccc(Cl)c2)sc2ncc(Cl)cc12,83.7% (inactive)
9,CCN(CC)CCCCCNc1cc(OC(=O)c2ccccc2)cc2cccnc12,88.2% (inactive)
10,Fc1ccc2nc(-c3cc(-c4ccc5c(c4)OCO5)n[nH]3)[nH]c2c1,67.6% (inactive)
11,C#Cc1cc2c(N)c(C(=O)c3cc(OC)c(OC)c(OC)c3)[nH]c2cc1OC,49.2% (inactive)
12,Cc1cc(Cl)c2c(N(C)C)cccc2n1,92.8% (inactive)
13,COc1ccc(/C=C2\N=C(c3ccccc3)N(c3cc(OC)c(OC)cc3C(=O)N3N=C(C)CC3=O)C2=O)cc1,87.4% (inactive)
14,COc1ccc2nc(-c3c(-c4ccccc4)nc4ncccn34)[nH]c2c1,99.3% (inactive)
15,O=C1C=C(C(O)c2ccc(O)cc2)C(=O)c2ccccc21 (stereo not drawn),83.5% (inactive)
16,Cc1ccc(-c2nc3ccc(Cl)cc3c(=O)n2N2C(=O)CSC2c2ccccc2Cl)cc1 (stereo not drawn),59.9% (inactive)
17,NS(=O)(=O)c1ccc(CCNC(=O)/C=C/c2ccc(Cl)cc2)cc1,98.4% (inactive)

# Test system: RXF 393 renal
# Assay: as above
# Settings: 10 µM unless noted
row,Structure (SMILES),growth
1,O=C1C=Cc2ncccc2C1=O,106% (inactive)
2,COc1cc2c(cc1OC)C(=O)/C(=C/c1cc(-c3ccc4c(c3)OCO4)n[nH]1)C2,-39.8% (active)
3,CC(CNc1nc(Nc2ccc(Cl)c(Cl)c2)nc(C(Cl)(Cl)Cl)n1)N(C)C (stereo not drawn),-24.3% (active)
4,NC(=O)[C@@H]1CC2CCC1C2 (stereo partly drawn),110% (inactive)
5,COc1cc2[nH]c(C(=O)c3cc(OC)c(OC)c(OC)c3)c(N)c2cc1C#CCO,1.88% (active)
6,COc1ccc(C(=O)c2cc(OC)c(OC)c(OC)c2)cc1/C=C/C(=O)c1cc(OC)c(OC)c(OC)c1,70% (inactive)
7,Nc1c(C(=O)Nc2cccc(Br)c2)sc2nc3c(cc12)C(=O)CCC3,-1.14% (active)
8,O=C1NC(=Nc2ccc(S(=O)(=O)Nc3nccs3)cc2)S/C1=C\c1coc2ccccc2c1=O,105% (inactive)
9,COc1ccc(C(=O)/C=C/c2cc(-c3cc(OC)c(OC)c(OC)c3)n[nH]2)cc1OC,-78.8% (active)
10,COc1cc2[nH]c(C(=O)c3cc(OC)c(OC)c(OC)c3)c(N)c2cc1C#CC1CC1,19.6% (inactive)
11,O=C(NC1=CC(=O)c2ccccc2C1=O)c1ccccc1,35.3% (inactive)
12,COC(=O)c1cc(=O)nc(N/N=C/c2ccc(C)cc2)s1,111% (inactive)
13,COc1cc(C(=O)/C=C/c2cc(-c3ccc4c(c3)OCO4)n[nH]2)cc(OC)c1OC,1.1% (active)
14,O=C(/C=C\c1ccc2c(c1)OCO2)/C=C/c1ccc2c(c1)OCO2,85% (inactive)
15,COc1cc(-c2cc(-c3nc4cc(Cl)c(Cl)cc4[nH]3)[nH]n2)cc(OC)c1OC,70.6% (inactive)
16,COC1=C(Br)C(=O)C(OC)=C(Br)C1=O,119% (inactive)
17,COc1ccc2c(c1)C/C(=C\c1cc(-c3ccc4c(c3)OCO4)n[nH]1)C2=O,95.6% (inactive)

row,Structure (SMILES),growth
1,CC(C)(C)c1ccc(OP(=S)(N/N=C/c2ccccc2O)Oc2ccc(C(C)(C)C)cc2)cc1,87.3% (inactive)
2,OCC12CCCC(CO)(COC1)C2O (stereo not drawn),121% (inactive)
3,COc1ccc(-c2cc(/C=C/C(=O)c3ccc(N)cc3)[nH]n2)cc1,20% (inactive)
4,O=c1c(CNc2ccc(S(=O)(=O)Nc3ncccn3)cc2)coc2ccccc12,103% (inactive)
5,NC(Cc1ccc(O)cc1)C(=O)N/N=C/c1ccccc1O (stereo not drawn),115% (inactive)
6,COc1ccc2c(c1)C/C(=C\c1cc(-c3cc(OC)c(OC)c(OC)c3)n[nH]1)C2=O,94.9% (inactive)
7,O=c1c(CNc2ccc(S(=O)(=O)Nc3nccs3)cc2)coc2ccccc12,103% (inactive)
8,Nc1c(C(=O)Nc2cccc(Cl)c2)sc2ncc(Cl)cc12,83.5% (inactive)
9,Fc1ccc2nc(-c3cc(-c4ccc5c(c4)OCO5)n[nH]3)[nH]c2c1,63.1% (inactive)
10,C#Cc1cc2c(N)c(C(=O)c3cc(OC)c(OC)c(OC)c3)[nH]c2cc1OC,-5.3% (active)
11,Cc1cc(Cl)c2c(N(C)C)cccc2n1,116% (inactive)
12,COc1ccc(/C=C2\N=C(c3ccccc3)N(c3cc(OC)c(OC)cc3C(=O)N3N=C(C)CC3=O)C2=O)cc1,93.5% (inactive)
13,COc1ccc2nc(-c3c(-c4ccccc4)nc4ncccn34)[nH]c2c1,104% (inactive)
14,O=C1C=C(C(O)c2ccc(O)cc2)C(=O)c2ccccc21 (stereo not drawn),147% (inactive)
15,Cc1ccc(-c2nc3ccc(Cl)cc3c(=O)n2N2C(=O)CSC2c2ccccc2Cl)cc1 (stereo not drawn),98.5% (inactive)
16,NS(=O)(=O)c1ccc(CCNC(=O)/C=C/c2ccc(Cl)cc2)cc1,122% (inactive)
